From PubChem BioAssay (NCI)
The panel holds about 83,000 compounds, 20% with a hit somewhere; the sample as a whole holds those more often.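 Single-dose data. Exposure time 48 hours. Values below 10 considered active.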 A number with no mark means an inactive call. The source made the active and inactive calls.

Columns and labels:
Assay in all cases: NCI-60 one-dose screen, 48 h (100 = growth as untreated, 0 = no growth, -100 = all killed)
Details in all cases: 10 µM unless noted
SR leukemia = system: SR leukemia
RPMI-8226 leukemia = system: RPMI-8226 leukemia
OVCAR-8 ovarian = system: OVCAR-8 ovarian
OVCAR-5 ovarian = system: OVCAR-5 ovarian
OVCAR-4 ovarian = system: OVCAR-4 ovarian
SK-OV-3 ovarian = system: SK-OV-3 ovarian
IGROV1 ovarian = system: IGROV1 ovarian
OVCAR-3 ovarian = system: OVCAR-3 ovarian
HS 578T breast = system: HS 578T breast
NCI/ADR-RES ovarian = system: NCI/ADR-RES ovarian
T-47D breast = system: T-47D breast
BT-549 breast = system: BT-549 breast
MDA-MB-435 melanoma = system: MDA-MB-435 melanoma
SW-620 colon = system: SW-620 colon
MCF7 breast = system: MCF7 breast
HCT-116 colon = system: HCT-116 colon
HCC-2998 colon = system: HCC-2998 colon
KM12 colon = system: KM12 colon

Row | Structure (SMILES) | growth (SR leukemia) | growth (RPMI-8226 leukemia) | growth (OVCAR-8 ovarian) | growth (OVCAR-5 ovarian) | growth (OVCAR-4 ovarian) | growth (SK-OV-3 ovarian) | growth (IGROV1 ovarian) | growth (OVCAR-3 ovarian) | growth (HS 578T breast) | growth (NCI/ADR-RES ovarian) | growth (T-47D breast) | growth (BT-549 breast) | growth (MDA-MB-435 melanoma) | growth (SW-620 colon) | growth (MCF7 breast) | growth (HCT-116 colon) | growth (HCC-2998 colon) | growth (KM12 colon)
1 | Cc1cccc(CN(Nc2ccccc2)c2ccccc2)n1 | 93% | 96.3% | 98.5% | 102% | 109% | 104% | 127% | 99.5% | 109% | 102% | 87.2% | 111% | 103% | 107% | 93.3% | 95.5% | 112% | 110%
2 | O=C(/C=C/c1cccc([N+](=O)[O-])c1)c1ccc(Nc2nc(Nc3ccc(F)cc3)nc(Nc3ccc(Cl)cc3)n2)cc1 | 8.59% (active) | 32% | 86.3% | 62.7% | 97.3% | 110% | 84.4% | 104% | 106% | 83.9% | 81.4% | 103% | 102% | 104% | 67.1% | 97.1% | 103% | 105%
3 | O=C1C=CC2(O)OC(c3ccccc3)CC(=O)C2=C1O (stereo not drawn) | 56.2% | 64.3% | 82% | 96.4% | 79.5% | 106% | 90.9% | 1.12% (active) | 102% | 86% | 83.6% | 74% | 87.7% | 102% | 86% | 82.9% | 101% | 15.9%
4 | COc1ccc(NC(=O)CSc2oc(-c3ccccc3)nc2S(=O)(=O)c2ccc(Cl)cc2)c(OC)c1 | 65.2% | 49.9% | 34.3% | 107% | 64.6% | 83.2% | 93.5% | 75.3% | 36.2% | 61.7% | 60.5% | 61.7% | 86.6% | 81.7% | 73.8% | 41.6% | 83.5% | 71.9%
5 | O=C1NCCN1/N=C/c1c(Cl)n(Cc2ccc(Cl)cc2)c2ccccc12 | 78.4% | 82.6% | 78.7% | 96.8% | 79.1% | 146% | 24.9% | 84.8% | 90.3% | 90.8% | 113% | 79.2% | 85.6% | 108% | 84.7% | 89.5% | 95.9% | 110%
6 | C#CCOc1cccc(Nc2ncnc3c(NC(=O)CCl)cccc23)c1 | -39.4% (active) | -40.2% (active) | -0.718% (active) | 67.6% | -27% (active) | 81.7% | -58.9% (active) | -79% (active) | 50.6% | 18.8% | -31.4% (active) | 23% | 26.4% | 1.15% (active) | 10.9% | 2.88% (active) | 91.8% | 28.6%
7 | CNC(=O)c1cc(Oc2ccc3nc(NC(=O)NC(C)C)sc3c2)ccn1 | 30.4% | 73.2% | 88.4% | 117% | 77.8% | 87% | 86.7% | 97.4% | 74.6% | 65% | 64.3% | 86.5% | 0.517% (active) | 53.2% | 53.9% | 57.7% | 79.3% | 39.3%
8 | CN(C)CCCN(CCC1CCCCC1)CCC1CCCCC1 | -35.3% (active) | 23.8% | 81.1% | 83.3% | 71.2% | 97% | 39.7% | 34.6% | 58.1% | 74.4% | -37.6% (active) | 86% | -33.2% (active) | 40.6% | -24.1% (active) | 29% | -88.1% (active) | 12%
9 | CCN(CC)CCCNC(=O)c1c2c(n3ccccc13)C(=O)c1ncccc1C2=O | -22.6% (active) | -23.8% (active) | -56.1% (active) | -8.93% (active) | -83.4% (active) | -41.4% (active) | -40.3% (active) | -39.5% (active) | 37.5% | 3.02% (active) | -64.4% (active) | -6.67% (active) | -58.7% (active) | -47% (active) | -52.9% (active) | -70.5% (active) | -72.5% (active) | -13.2% (active)
10 | COc1ccc2c(c1)C(c1c[nH]c3ccccc13)(c1c[nH]c3ccccc13)CCO2 | 55.9% | 33.3% | 61.2% | 76.6% | 26% | 23.9% | 48% | 57.4% | 55.5% | 54.1% | -6.36% (active) | 55.6% | 49.9% | 61.9% | 30.7% | 18.8% | 72.4% | 46.2%
11 | Cc1ccc(C23CCC(=O)N2CCc2cncn23)cc1 (stereo not drawn) | 126% | 100% | 97.2% | 96.3% | 108% | 92.8% | 93.6% | 113% | 101% | 107% | 91.2% | 100% | 101% | 97.7% | 97.9% | 104% | 107% | 101%
12 | C=C(c1ccc(C(=O)O)c(F)c1)c1cc2c(cc1C)C(C)(C)C=CC2(C)C | 91.6% | 26.3% | 82.8% | 111% | 81.2% | 73% | 90.4% | 92.5% | 61.9% | 83.1% | 58.9% | 87.4% | 95.3% | 110% | 52.5% | 85.4% | 112% | 66.6%
13 | Cn1ccnc1C(=O)/C=C/c1ccc(C(=O)Nc2c(F)c(F)c(F)c(F)c2F)cc1 | -17.4% (active) | -9.03% (active) | 20.6% | 13.1% | 22.4% | 62.1% | 0.574% (active) | -4% (active) | 48.5% | 7.31% (active) | 9.11% (active) | 22.4% | 48.7% | -14.3% (active) | 13% | -21.5% (active) | -4.74% (active) | -58.7% (active)
14 | COc1cc(OCc2cccc(-c3ccccc3)c2C)cc(OC)c1CN1CCCCC1C(=O)NCCOCCOCCN (stereo not drawn) | -26% (active) | 13.4% | 82.8% | 101% | 53.3% | 104% | 70% | 85% | 84.5% | 103% | 71.2% | 84.7% | -72.8% (active) | 61.2% | 51.3% | 22.8% | 88% | 78.9%
15 | CO[C@H]1CC(c2ccc[nH]2)=N[C@]12O[C@@H](C)C[C@@H]1CCCCCCCc3ccc([nH]3)[C@H]12 | 9.34% (active) | -1.79% (active) | 14.8% | 29.7% | 29.2% | 30% | 28.9% | 29.2% | 29.2% | 17.1% | 11.8% | 33.7% | 15.2% | 21.5% | 16.5% | 8.1% (active) | 22.1% | 18.3%
16 | CCC(C)C(N)C(=O)NC(CC(C)C)C(=O)N1CCCC1C(=O)NC(Cc1c[nH]c2ccccc12)C(=O)NC(CCCCN)C(=O)NC(Cc1c[nH]c2ccccc12)C(=O)N1CCCC1C(=O)NC(Cc1c[nH]c2ccccc12)C(=O)NC(Cc1c[nH]c2ccccc12)C(=O)N1CCCC1C(=O)NC(Cc1c[nH]c2ccccc12)C(=O)NC(CCCNC(=N)N)C(=O)NC(CCCNC(=N)N)C(N)=O (stereo not drawn) | 10.9% | 75% | 75.5% | 98.8% | 119% | 109% | 58.4% | 101% | 105% | 92.1% | 108% | 109% | 95.9% | 108% | 121% | 95.3% | 101% | 63.7%
